# HT1080 IDH1KD tx: kills HT-1080 cells with IDH1 knockdown; HT-1080 IDH1 knockdown viability, ATP luminescence, 48 h; Potency, µM (series often up to 46.1 µM), for the others: top-dose activity, negative = toxicity, most hits filed as cytotoxic; 2% of 360,000 active; AID 686971;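 also: 0% = DMSO wells and -100% = cell-free medium wells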
#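 After a 2 h attachment period, IDH1KD HT-1080 cells took pin-transferred compound for 48 h at 37 °C; ATP-based luminescence after 10 min room-temperature reagent incubation reported viability.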
# DT40 TDP1 no CPT: qHTS for Inhibitors of human tyrosyl-DNA phosphodiesterase 1 (TDP1): qHTS in cells in absence of CPT | DT40 Tdp1-/- hTDP1 cells, no CPT, ATP luminescence, 48 h | Potency, µM (doses to about 46.2 µM), for inactives: at the top dose activity change, negative = growth inhibition, hits mostly inhibitors | 15% of 420,000 active | AID 686978, 2013; also: nearly all actives have a fitted effect of over 55% in size
#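 Compound effects on proliferation are scored in DT40 Tdp1-/-;hTDP1 cells in the absence of CPT. ATP levels (CellTiter-Glo luminescence) are recorded after a ≥48 hr, 37 °C incubation.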
# KB-V1 cytotox: kills drug-selected multidrug resistant KB-V1 cells | KB-V1 MDR cells viability, CellTiter-Glo, 72 h | Potency, µM (series often up to 46.1 µM), actives largely listed as cytotoxic | 3.4% of 400,000 active; also: nearly all actives have a fitted effect of over 60% in size
#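 KB-V1, DMEM (no phenol red) + 10% FBS; cpd pin-transferred, titration series; 72 h, 37 degrees C; CellTiter-Glo, luminescence. Data normalized, curve-fit.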
# DT40 TDP1 CPT: DT40-hTDP1 cell growth loss with CPT; Potency, µM (doses to about 46.2 µM), without a hit: at the top dose activity change, negative = growth inhibition, usual class: inhibitors; 12% of 420,000 active; chicken DT40 Tdp1-/-;hTDP1 cells + 20 nM CPT, ATP luminescence, 48 h; also: nearly all actives have a fitted effect of over 55% in size
#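 Chicken DT40 Tdp1-/- cells stably complemented with human TDP1 were seeded at 400 cells/well in medium containing 20 nM camptothecin, exposed to pin-transferred compounds, and grown at 37 °C for at least 48 hr. Viability was read as ATP luminescence.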
# HT1080NT lethal: kills 2HG-producing HT-1080-NT fibrosarcoma cells; HT-1080-NT fibrosarcoma viability, CellTiter-Glo ATP luminescence, 48 h; Potency, µM (series often up to 46.1 µM), without a hit: at the highest dose activity, negative = less viability, most hits filed as cytotoxic; 1.6% of 360,000 active; AID 686970;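 also: NT is the 2HG producing partner of a matched IDH1 knockdown line; 0% = DMSO-treated cells and -100% = media-only wells without cells; nearly all actives have a fitted effect of over 55% in size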
#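 Read-out is CellTiter-Glo luminescence after 10 minutes at room temperature, following 48 hours' compound treatment of HT-1080-NT cells (750 cells/well, RPMI, 5% FBS, 37 degrees C).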
# KB-3-1 tox: KB-3-1 parental cell cytotoxicity. Potency, µM (doses to about 46.1 µM), most hits filed as cytotoxic. KB-3-1 viability, CellTiter-Glo ATP luminescence, 72 h. 1.4% of 400,000 active; also: nearly all actives have a fitted effect of over 60% in size
#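 Here the drug-naive KB-3-1 line serves as comparator for MDR sub-line selectivity; cells received compound titrations, 72 h at 37 °C, then CellTiter-Glo readout.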
# * hit, by the source's call; i = inactive; ? = inconclusive; . = no result given; ! = a repeat was not active. An excerpt weighted towards active compounds, which were near 19% of everything screened. Calls follow the shape of the dose curve; as a rule, active = well fitted curve in the direction sought with a large enough effect; inconclusive = small, poorly fitted or top-dose-only effect, or another doubt; inactive = no such curve, though single readings can be large; an effect the other way counts as inactive or inconclusive. Unless noted, % is scaled to controls: 0 for no effect and ±100 for the full control effect; potency is read from the fitted curve at half-maximal effect.
SMILES,HT1080 IDH1KD tx,DT40 TDP1 no CPT,KB-V1 cytotox,DT40 TDP1 CPT,HT1080NT lethal,KB-3-1 tox
Cc1ccc(C)c(S(=O)(=O)Nc2cc3c4c(c2)CC(=O)N4CCC3)c1,-6%,?,12µM*,?,-7%,?
NC(c1ccccc1)c1csc(Nc2ccc(C(=O)c3ccccc3)cc2)n1 (configuration not stated),?,18µM*,i,?,?,i
CCOc1cccc(C2/C(=C(/O)c3ccc4c(c3)CC(C)O4)C(=O)C(=O)N2Cc2ccncc2)c1 (configuration not stated),-6%,14%,i,-15%,5%,i
CCOC(=O)C(Cc1ccccc1)NC(=O)CCc1c(C)nc2nc(C)nn2c1C (configuration not stated),12%,23µM*!,i,?,9%,i
CC(=O)Oc1ccccc1Cn1c(C)c(C(=O)NCc2cccc([N+](=O)[O-])c2)sc1=O,-13%,21µM*,18µM*,?,-10%,i
Cc1[nH]c(=S)sc1Cc1ccc(F)cc1,-7%,?,i,3%,-1%,?
COc1cc(C2NC(=O)C(C#N)=C(Nc3cccc(C)c3)S2)ccc1O (configuration not stated),-8%,?,i,?,0%,i
O=C(/C=C/c1cccc(F)c1)NCCCn1ccnc1,14%,17%,i,-4%,11%,i
Cc1sc(NC(=O)CS(=O)(=O)c2ccccc2)c(C#N)c1C,0%,-28%,i,-24%,-9%,i
COc1cccc(-c2cnc3c(NC(C)=O)cc(-c4ccncc4)cn23)c1,?,16µM*,?,?,?,i
O=C1C(Cl)=C(NCCN2CCCCC2)C(=O)c2ccccc21,23µM*,?,?,4.1µM*,15µM*,?
CC(=O)Nc1ccc(OCc2ccc(S(=O)(=O)Cc3ccccc3)cc2)cc1,1%,?,?,-10%,7%,i
COc1cccc(-c2nc3ccc(C(=O)NC(C)Cc4cccnc4)cc3o2)c1 (configuration not stated),0%,?,i,9.2µM*,3%,i
CC(=O)n1cc([C@H]2C=C(C(=O)N3CCN(Cc4ccc5c(c4)OCO5)CC3)O[C@@H](OCCCCO)C2)c2ccccc21,-24%,?,i,16µM*,-18%,i
CN(C)CCNC(=O)c1ccc2c(=O)n(Cc3ccc(Cl)cc3)c(=S)[nH]c2c1,?,29µM*,i,21µM*,23µM*,i
CCC(=O)N1CCN(c2ccccc2NC(=O)COc2ccc(C(C)C)cc2)CC1,?,16µM*,i,?,?,i
CCOc1ccnc2c1c(=O)n(Cc1cc(OC)cc(OC)c1)c(=O)n2C,-1%,0%,i,-26%,-8%,i
CNC(=O)CSc1nc2cc(S(=O)(=O)Nc3ccccc3OC)ccc2o1,-9%,-14%,i,1%,2%,i
Cc1cc(C)n2c(SCC(=O)Nc3ccccc3C#N)nnc2n1,1%,-7%,i,-15%,-20%,i
Cc1cc(C)c(S(=O)(=O)c2ccccc2Cl)c(=O)[nH]1,-3%,19%,i,2%,-3%,i
COc1ccccc1CN(Cc1cc2c(C)ccc(C)c2[nH]c1=O)Cc1nnnn1Cc1ccco1,-8%,18µM*,i,23µM*,-8%,?
O=C(CN1CCN(c2ccccc2F)CC1)c1ccc(O)c(O)c1,-24%,10µM*,i,23µM*,-3%,?
Cc1ccc(C(=O)N2CCC(N3CCN(Cc4ccc(F)cc4)C(=O)C3=O)CC2)cc1,.,-10%,i,-4%,.,i

# Compound activity from PubChem.
